Reference: PubChem BioAssay (Tox21)
Results filed as inconclusive are left out. Calls of active or inactive are those of the source. Unless noted, calls follow the shape of the full dose curve.

Legend:
[1] = Nuclear factor erythroid 2-related factor 2/antioxidant responsive element (Nrf2/ARE) small molecule agonists: qHTS cell viability counter screen in human keratinocytes (AID 1919968; active = well fitted curve in the direction sought with a large enough effect in the repeat runs; an effect the other way counts as inactive or inconclusive; also: nearly all actives have a fitted effect of over 55% in size)
Method in brief: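 After a 5 h attachment period, ARE-reporter keratinocytes were dosed with compounds in DMSO and then cultured 23 h at 37 C. Cell viability came from CellTiter-Fluor signal read after a further 1 h.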

[2] = Nuclear factor erythroid 2-related factor 2/antioxidant responsive element (Nrf2/ARE) small molecule agonists: luciferase reporter gene qHTS assay in human keratinocytes (AID 1919969); also: nearly all actives have a fitted effect of over 35% in size
[3] = target: Gonadotropin-releasing hormone receptor (Homo sapiens) (UniProt P30968); assay: Human gonadotropin-releasing hormone receptor (GnRHR) small molecule agonists, calcium flux assay in GnRHR-HEK293 cells (AID 1920063); also: nearly all actives have a fitted effect of over 35% in size
Method in brief: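 We seeded human GnRHR-expressing HEK293 cells for 18 hours, loaded them with calcium dye for an hour at 37 C, added test compounds, and recorded fluorescence intensity kinetically for three minutes.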

[4] = target: KiSS-1 receptor (Homo sapiens) (UniProt Q969F8); assay: Human kisspeptin (KISS1R) small molecule agonists, calcium flux assay in KISS1R-HEK293 cells (AID 1920064; active = well fitted curve in the direction sought with a large enough effect in the repeat runs; an effect the other way counts as inactive or inconclusive)
Method in brief: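 Kinetic calcium assay, 1 s sampling over 3 min at Ex/Em 480/540, in HEK293 cells engineered with human KISS1R; compounds delivered in DMSO after 1 h dye loading.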

[5] = G protein-coupled receptor (GPCR) small molecule agonists, calcium flux assay: HEK293 wild type cell line counter screen (AID 1920065)
Method in brief: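 Calcium-sensitive dye, loaded 1 h at 37 C into cells cultured 18 h, reports compound-evoked calcium release as fluorescence (Ex/Em 480/540), measured over 3 min. Agonist mode; 15-point titrations, triplicate.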

[6] = p53 small molecule agonists, cell-based qHTS assay with human liver microsomes (AID 1963577);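 also: p53 response element beta-lactamase reporter cells with liver microsomes plus NADPH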
Method in brief: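 With metabolic activation: human liver microsomes (0.5 mg/mL final) plus NADPH (0.5 mg/mL final) added alongside compounds to p53RE-bla cells; 16 h 37 C exposure; beta-lactamase read by LiveBLAzer fluorescence.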

[7] = p53 small molecule agonists, cell-based qHTS assay with rat liver microsomes (AID 1963578)
Method in brief: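 Metabolic activation by rat liver microsomes and NADPH, each 0.5 mg/mL final, added right after compounds to p53RE-bla reporter cells (4,000/well, plated 5 h earlier). 16 h at 37 C, then LiveBLAzer substrate for 2 h at room temperature in the dark; fluorescence read-out.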

[8] = p53 small molecule agonists, cell-based qHTS assay with human liver microsomes: qHTS cell viability counter screen (AID 1963579); also: nearly all actives have a fitted effect of over 45% in size
Method in brief: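 Metabolic activation used human liver microsomes and NADPH, both 0.5 mg/mL final, over 16 hours at 37 C on p53RE-bla cells (4,000/well). Cytotoxicity measured by CellTiter-Glo luminescence, 30 min at room temperature.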

[9] = p53 small molecule agonists, cell-based qHTS assay with rat liver microsomes: qHTS cell viability counter screen (AID 1963580); also: nearly all actives have a fitted effect of over 45% in size
Method in brief: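 In HCT-116 cells carrying a p53 response element-bla reporter, compounds were metabolically activated in situ by rat liver microsomes with NADPH over 16 h. Cell ATP content then served as the cytotoxicity measure.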

[10] = p53 small molecule agonists, cell-based qHTS assay: qHTS cell viability counter screen (AID 1963581); also: nearly all actives have a fitted effect of over 45% in size
Method in brief: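 Following 5 h attachment, HCT-116 p53RE-bla cells took up compound for 16 h at 37 C; the reporter was read with B/G FRET substrate (2 h RT), and viability then via CellTiter-Glo ATP luminescence.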

[11] = p53 small molecule agonists, cell-based qHTS assay (AID 1963582; active = well fitted activation curve with a large enough effect in the signal ratio in the repeat runs, not every such curve was filed as active; the % refers to the signal ratio)
Method in brief: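 In this cell-based concentration-response screen, a p53 response element drives beta-lactamase; cells received DMSO-borne compounds after 5 h culture and were incubated a further 16 h before FRET substrate development.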

[12] = target: 5-hydroxytryptamine receptor 2A (Homo sapiens) (UniProt P28223); assay: 5-hydroxytryptamine receptor 2A (HTR2A) small molecule antagonists, cell-based qHTS assay (AID 1963586); also: nearly all actives have a fitted effect of over 45% in size
Method in brief: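 Antagonist-mode intracellular calcium assay: DOI (4 nM) added after 5 min compound pre-incubation at room temperature to dye-loaded HTR2A-CHO cells. Fluorescence followed for 3 min, sampled every second.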

[13] = target: 5-hydroxytryptamine receptor 2A (Homo sapiens) (UniProt P28223); assay: 5-hydroxytryptamine receptor 2A (HTR2A) small molecule agonists, cell-based qHTS assay (AID 1963587); also: nearly all actives have a fitted effect of over 30% in size
Method in brief: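 HTR2A-CHO cells, plated 18 h at 37 C/5% CO2, dye-loaded 1 h at 37 C; compounds in DMSO added by pin tool (agonist mode). Intracellular calcium flux read as kinetic fluorescence on FDSS over 2 min at 1 s intervals.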

[14] = target: Muscarinic acetylcholine receptor M1 (Homo sapiens) (UniProt P11229); assay: Cholinergic receptor muscarinic 1 (CHRM1) small molecule agonists, cell-based qHTS assay (AID 1963589); also: nearly all actives have a fitted effect of over 35% in size
Method in brief: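 Measures agonist-induced intracellular calcium rise. Stable human CHRM1 CHO line, 1 h dye load at 37 C, compounds from DMSO, kinetic fluorescence read.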

[15] = cAMP Responsive Elements (CRE) small molecule agonists, cell-based qHTS assay (AID 1963590)
Method in brief: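 A CRE-responsive beta-lactamase reporter in HEK 293T cells was used. Treatment ran 3 h at 37 C; detection used LiveBLAzer B/G FRET substrate for 2 h at room temperature.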

[16] = cAMP Responsive Elements (CRE) small molecule antagonists, cell-based qHTS assay (AID 1963591; active = well fitted inhibition curve with a large enough effect in the signal ratio in the repeat runs, not every such curve was filed as active; the % refers to the signal ratio)
Method in brief: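 HEK293T cells carrying a CRE-driven beta-lactamase reporter receive compound and NKH477 (0.25 uM final) for 3 h. Fluorescence from LiveBLAzer B/G FRET substrate is read after 2 h at room temperature.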

[17] = target: Beta-2 adrenergic receptor (Homo sapiens) (UniProt P07550); assay: Adrenergic beta2 receptor (ADRB2) small molecule antagonists, cell-based qHTS assay (AID 1963592); also: series mostly up to about 92 µM; nearly all actives have a fitted effect of over 50% in size
Method in brief: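 Cells (CHO, stable ADRB2 overexpression) incubated 18-20hr at 37C; compounds added from DMSO; agonist mix (1nM isoproterenol, 100uM IBMX, 25uM Ro-20-1724) added; 0.5hr RT; d2-cAMP and anti-cAMP-cryptate added; 1hr RT; 665/615 nm read.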

[18] = target: D(2) dopamine receptor (Homo sapiens) (UniProt P14416); assay: Dopamine D2 receptor (DRD2) small molecule antagonists, cell-based qHTS assay (AID 1963595; active = well fitted inhibition curve with a large enough effect in the signal ratio in the repeat runs, with a control signal flat; the % refers to the signal ratio)
Method in brief: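 HEK293 cells stably expressing DRD2 were preincubated with 0.1 mM Ro20-1724, then with compound for 10 min at room temperature. Cells were stimulated with 200 nM NKH477 plus 12 nM quinpirole for 30 min, and cAMP was read by HTRF.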

[19] = target: D(2) dopamine receptor (Homo sapiens) (UniProt P14416); assay: Dopamine D2 receptor (DRD2) small molecule agonists, cell-based qHTS assay (AID 1963594); also: nearly all actives have a fitted effect of over 35% in size
Method in brief: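 HEK293 cells stably expressing DRD2 were cultured 24 h at 37 C, then given Ro20-1724 (0.1 mM final) and compounds for 10 min at room temperature. NKH477 (200nM) was then added for 30 min. cAMP was read by HTRF.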

Measured: Potency

Chain of 5-hydroxytryptamine receptor 2A (Homo sapiens) (P28223 whole entry, looked up): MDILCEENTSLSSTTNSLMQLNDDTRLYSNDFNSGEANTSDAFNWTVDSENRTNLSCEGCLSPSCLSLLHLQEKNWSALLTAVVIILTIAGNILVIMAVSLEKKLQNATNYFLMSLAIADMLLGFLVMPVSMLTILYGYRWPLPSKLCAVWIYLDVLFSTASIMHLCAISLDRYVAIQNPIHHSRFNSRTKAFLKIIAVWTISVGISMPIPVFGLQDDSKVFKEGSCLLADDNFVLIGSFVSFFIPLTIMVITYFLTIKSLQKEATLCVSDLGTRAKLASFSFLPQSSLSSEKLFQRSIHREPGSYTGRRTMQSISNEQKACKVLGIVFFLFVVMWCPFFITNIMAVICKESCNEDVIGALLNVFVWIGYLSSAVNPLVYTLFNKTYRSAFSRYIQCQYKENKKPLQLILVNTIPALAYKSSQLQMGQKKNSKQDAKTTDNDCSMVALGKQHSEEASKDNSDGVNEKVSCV
Chain of Beta-2 adrenergic receptor (Homo sapiens) (P07550 whole entry, looked up): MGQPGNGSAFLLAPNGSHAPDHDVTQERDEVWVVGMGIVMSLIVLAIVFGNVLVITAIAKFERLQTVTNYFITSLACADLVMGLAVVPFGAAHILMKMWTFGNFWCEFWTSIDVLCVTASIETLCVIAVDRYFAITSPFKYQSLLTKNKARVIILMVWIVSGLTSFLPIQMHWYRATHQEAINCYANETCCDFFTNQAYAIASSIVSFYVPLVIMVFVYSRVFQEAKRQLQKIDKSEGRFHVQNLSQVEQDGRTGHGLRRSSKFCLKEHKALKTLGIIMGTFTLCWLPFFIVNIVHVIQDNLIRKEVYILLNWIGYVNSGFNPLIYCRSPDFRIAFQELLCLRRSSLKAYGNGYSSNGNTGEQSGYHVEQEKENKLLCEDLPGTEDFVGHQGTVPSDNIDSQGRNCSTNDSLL
Chain of D(2) dopamine receptor (Homo sapiens) (P14416 whole entry, looked up): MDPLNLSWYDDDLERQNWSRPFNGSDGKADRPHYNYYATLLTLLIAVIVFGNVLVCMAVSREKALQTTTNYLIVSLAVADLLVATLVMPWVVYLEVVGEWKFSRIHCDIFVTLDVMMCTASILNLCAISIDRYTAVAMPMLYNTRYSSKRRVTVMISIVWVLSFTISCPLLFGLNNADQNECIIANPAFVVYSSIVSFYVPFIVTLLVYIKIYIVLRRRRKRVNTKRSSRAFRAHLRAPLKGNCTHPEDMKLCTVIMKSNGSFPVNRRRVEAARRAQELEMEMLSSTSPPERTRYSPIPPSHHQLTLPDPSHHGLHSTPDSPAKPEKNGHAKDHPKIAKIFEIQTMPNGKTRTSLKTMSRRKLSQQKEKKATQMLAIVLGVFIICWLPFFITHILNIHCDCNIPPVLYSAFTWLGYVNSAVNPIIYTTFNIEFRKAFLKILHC
Chain of KiSS-1 receptor (Homo sapiens) (Q969F8 whole entry, looked up): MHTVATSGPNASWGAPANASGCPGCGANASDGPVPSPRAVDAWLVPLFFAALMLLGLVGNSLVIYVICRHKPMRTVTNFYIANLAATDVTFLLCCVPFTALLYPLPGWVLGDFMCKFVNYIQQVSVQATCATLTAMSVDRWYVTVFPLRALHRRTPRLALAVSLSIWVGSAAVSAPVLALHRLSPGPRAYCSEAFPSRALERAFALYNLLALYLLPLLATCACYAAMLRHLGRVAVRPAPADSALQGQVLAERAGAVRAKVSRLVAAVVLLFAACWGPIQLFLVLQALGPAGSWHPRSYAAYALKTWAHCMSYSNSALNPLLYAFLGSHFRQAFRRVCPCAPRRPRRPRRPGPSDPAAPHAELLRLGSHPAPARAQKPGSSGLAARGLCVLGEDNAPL
Chain of Muscarinic acetylcholine receptor M1 (Homo sapiens) (P11229 whole entry, looked up): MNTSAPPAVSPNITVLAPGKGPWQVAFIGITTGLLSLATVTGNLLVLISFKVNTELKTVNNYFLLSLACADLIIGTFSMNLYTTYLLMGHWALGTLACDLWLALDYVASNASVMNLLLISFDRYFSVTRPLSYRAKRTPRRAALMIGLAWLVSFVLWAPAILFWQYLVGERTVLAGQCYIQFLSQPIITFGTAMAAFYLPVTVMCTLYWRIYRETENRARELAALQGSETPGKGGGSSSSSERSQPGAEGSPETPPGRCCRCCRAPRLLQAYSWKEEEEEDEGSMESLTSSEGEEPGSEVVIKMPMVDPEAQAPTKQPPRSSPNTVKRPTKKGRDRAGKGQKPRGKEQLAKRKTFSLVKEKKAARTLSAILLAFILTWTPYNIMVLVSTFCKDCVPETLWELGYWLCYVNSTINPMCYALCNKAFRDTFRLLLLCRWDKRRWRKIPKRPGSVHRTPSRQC
Chain of Gonadotropin-releasing hormone receptor (Homo sapiens) (P30968 whole entry, looked up): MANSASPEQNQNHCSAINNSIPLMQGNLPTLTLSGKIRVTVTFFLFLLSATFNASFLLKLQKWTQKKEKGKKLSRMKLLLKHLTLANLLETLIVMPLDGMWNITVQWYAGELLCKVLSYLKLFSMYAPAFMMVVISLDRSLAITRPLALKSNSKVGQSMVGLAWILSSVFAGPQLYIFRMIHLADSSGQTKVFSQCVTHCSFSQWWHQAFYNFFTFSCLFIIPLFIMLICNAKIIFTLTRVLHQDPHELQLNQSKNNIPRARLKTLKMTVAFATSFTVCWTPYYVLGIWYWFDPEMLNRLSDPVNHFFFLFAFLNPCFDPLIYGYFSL

CC(=O)OCCN(CCOC(C)=O)c1ccc(N=Nc2ccc([N+](=O)[O-])cc2C#N)cc1
inactive: [1] | [2] | [3] | [4] | [5] | [6] | [7] | [8] | [9] | [10] | [11] | [12] | [13] | [14] | [15] | [16] | [17] | [18]

COC(=O)c1ccccc1C(=O)O
inactive: [1] | [2] | [3] | [4] | [5] | [6] | [7] | [8] | [9] | [10] | [11] | [12] | [13] | [14] | [15] | [16] | [17] | [18]

CC(C)=CCCC(C)O (stereo not given)
inactive: [1] | [2] | [3] | [4] | [5] | [6] | [7] | [8] | [9] | [10] | [11] | [12] | [13] | [14] | [15] | [16] | [17] | [19] | [18]

CO[C@@]1(NC(=O)C(C(=O)O)c2ccc(O)cc2)C(=O)N2C(C(=O)O)=C(CSc3nnnn3C)CO[C@@H]21 (stereo not given in full)
inactive: [1] | [2] | [3] | [4] | [5] | [6] | [7] | [8] | [9] | [10] | [11] | [12] | [13] | [14] | [15] | [16] | [17] | [19] | [18]

O=C1OCCO1
inactive: [1] | [2] | [3] | [4] | [5] | [6] | [7] | [8] | [9] | [10] | [11] | [12] | [13] | [14] | [15] | [16] | [17] | [19] | [18]

C=C(C)[C@H]1CC=C(C)CC1
inactive: [1] | [2] | [3] | [4] | [5] | [6] | [7] | [8] | [9] | [10] | [11] | [12] | [13] | [14] | [15] | [16] | [17] | [18]

OCC1CC2CC1C1CCC(CO)C21 (stereo not given)
inactive: [1] | [2] | [3] | [4] | [5] | [6] | [7] | [8] | [9] | [10] | [11] | [12] | [13] | [14] | [15] | [16] | [17] | [19] | [18]
